Consider 83 molecules from PubChem BioAssay AID1851 (National Center for Advancing Translational Sciences (NCATS), 2009).

Values joined by “and” are separate entries in the source; they are usually repeats but may differ in a detail not shown here. Equal values may be shown once. Hit rate of the full screen: of about 16,000 compounds, about 4,000 (25%) were called active. About 26% were inconclusive and are not listed. Calls come from the whole dose curve; as a rule, active = well fitted curve in the direction sought with a large enough effect; inconclusive = small, poorly fitted or top-dose-only effect, or effect the other way; inactive = no such curve, though single readings can be large or run the other way. Only a sample is shown.
% is set by controls: 0 for no effect and ±100 for the full control effect.

Cytochrome P450 2C9 (Homo sapiens), sequence (P11712 whole entry, looked up): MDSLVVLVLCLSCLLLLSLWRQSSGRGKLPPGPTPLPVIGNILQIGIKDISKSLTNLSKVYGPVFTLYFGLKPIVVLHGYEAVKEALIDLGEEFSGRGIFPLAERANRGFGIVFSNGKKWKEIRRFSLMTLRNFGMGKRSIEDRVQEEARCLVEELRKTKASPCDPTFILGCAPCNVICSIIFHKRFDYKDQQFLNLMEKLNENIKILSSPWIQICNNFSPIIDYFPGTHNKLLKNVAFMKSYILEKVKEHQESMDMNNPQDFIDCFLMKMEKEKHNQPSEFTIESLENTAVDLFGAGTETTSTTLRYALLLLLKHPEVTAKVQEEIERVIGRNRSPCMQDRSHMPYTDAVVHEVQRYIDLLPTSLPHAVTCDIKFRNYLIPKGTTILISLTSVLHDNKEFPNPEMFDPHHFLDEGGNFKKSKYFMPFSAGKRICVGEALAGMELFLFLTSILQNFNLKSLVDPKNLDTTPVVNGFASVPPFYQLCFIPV

The test addresses Cytochrome P450 2C9 (Homo sapiens) (UniProt P11712). Nature of the test: Cytochrome panel assay with activity outcomes. The conditions noted are these: recombinant CYP, pro-luciferin dealkylation, luminescence, p450-cyp2c9; series mostly up to 57.1 µM; activity, negative = inhibition: at the top concentration.
In the case of `CCN1C(=O)[C@H]2[C@H]3[C@H](O)[C@H](O)C/C(=N/O[C@@H]4O[C@H](COC(C)=O)[C@@H](OC(C)=O)[C@H](OC(C)=O)[C@H]4OC(C)=O)[C@@H]3CC[C@@H]2C1=O`, the activity, negative = inhibition is -1.58% [at 11.4 µM] (inactive). In the case of `O=c1c(C=Nc2ccc(Oc3ccccc3)cc2)c[nH]n1-c1cccc(Cl)n1`, the concentration at half-maximal activity (AC50) is 6.31 µM (active). On to `COC(=O)[C@](C)(N)Cc1ccc(O)cc1`, for which the “activity, negative = inhibition” value is 20% (inactive). Consider `NC(=O)[C@@H]1CCCN1Cc1ccc2c(c1)OCO2`, for which the activity, negative = inhibition is -2.9% [at 11.4 µM] (inactive).

As for `CC(C(=O)Nc1ccccc1Sc1ccccc1)N(c1ccccc1)S(C)(=O)=O` (stereo not drawn), the half-maximal activity concentration (AC50) is 4.47 µM (active). Consider `CCOC(=O)/C(C#N)=C1/C=CN(C)C=N1`, for which the “activity, negative = inhibition” value was -14.9% (inactive). In the case of `C=CC[C@@H]1C=C[C@@H](O/N=C\[C@@H](OC)[C@H](C)/C=C\CC(=O)OC)[C@@H](CO)O1`, the activity, negative = inhibition is 21.3% [at 11.4 µM] (inactive).

On to `O=C(Nc1ccc(-c2csc(-c3ccccc3)n2)cc1)c1ccccc1Cl`, for which the “activity, negative = inhibition” value was 5.47% (inactive). With `CCOC(=O)C1=C(CSc2nc3ccccc3s2)NC(=O)NC1c1cccc([N+](=O)[O-])c1` (stereo not drawn), the concentration at half-maximal activity (AC50) is 3.98 µM (active). Turning to `CCCC[C@@H]1C[C@H]1C(NC(=O)c1cccs1)c1ccc(C(F)(F)F)cc1` (stereo partly drawn), the half-maximal activity concentration (AC50) is 1.58 µM (active).

`CNc1ncnc2ccc(-c3ccccc3CN(C)C)cc12`: the activity, negative = inhibition is -7.28% [at 2.29 µM] (inactive). For `C[N+](C)(CCCOc1ccccc1)c1ccccc1`, the activity, negative = inhibition was -28.1% [at 25.6 µM] (inactive). On to `Cc1ccccc1OCC(=O)N/N=C1\CCOc2c(C)cccc21`, for which the “activity, negative = inhibition” value was -0.88% (inactive). Turning to `COc1cc2c(cc1OC)-c1cc(=Nc3c(C)cc(C)cc3C)n(C)c(=O)n1CC2`, the half-maximal activity concentration (AC50) is 1.26 µM (active). Take `O=S(=O)(/N=C(\Sc1ccccc1)c1ccccc1)c1ccc(Cl)cc1`: the half-maximal activity concentration (AC50) is 3.98 µM (active). In the case of `FC(F)(F)c1ccccc1-c1cc(NCc2ccccc2)ncn1`, the activity, negative = inhibition was 1.84% [at 2.29 µM] (inactive).

In the case of `COC(=O)/C(=C\C(=O)c1ccccc1)Nc1cccc(C(F)(F)F)c1`, the AC50 was 15.8 µM (active). Consider `CCN(CC)C(=O)COc1ccc(S(=O)(=O)N2CCOCC2)cc1`, for which the “activity, negative = inhibition” value is -37.4% (inactive). Still for that read-out and setting: under `CSc1nc(C)c2c(n1)N(c1ccc(C(F)(F)F)cc1)CC2` stands -10.3% (inactive). Take `CN(C)C(=O)c1ccc(-c2nccc(N(C)Cc3ccco3)n2)cc1`: the activity, negative = inhibition was 0.769% [at 2.29 µM] (inactive).

For `COc1ccc(COC(=O)N/N=C2/C[C@@H](O)[C@@H](O)[C@@H]3[C@H]4C(=O)N(c5ccc(F)cc5F)C(=O)[C@@H]4CC[C@H]23)cc1`, the activity, negative = inhibition was -4.97% [at 11.4 µM] (inactive). The same measure, in the same setting: under `COc1ncc2nc(CCc3ccccc3)c(=O)n(CCC#N)c2n1` stands -25.7% (inactive); under `Cc1cccc(CNc2ncncc2-c2cccnc2)c1`, 1.46% [at 2.29 µM] (inactive). For the molecule `Cc1noc(C)c1-c1nc(Nc2ccncc2)c2ccccc2n1`, the activity, negative = inhibition is -10.8% [at 2.29 µM] (inactive). As for `C[N+]1(CCC[N+]2(C)C[C@H]3[C@H](C2)[C@H]2C=C[C@@H]3CC2)CCOCC1` (stereo partly drawn), the activity, negative = inhibition was -9.72% [at 11.4 µM] (inactive). In the case of `CCOC(=O)c1c2c(n3ccccc13)C(=O)c1ccccc1C2=O`, the “activity, negative = inhibition” value is -20.1% [at 11.4 µM] (inactive). On to `O=C(O)C[C@H](Cc1ccccc1)C(=O)O`, for which the “activity, negative = inhibition” value was -7.58% [at 11.4 µM] (inactive). On to `CCCCCn1c(=O)c(C(=O)c2ccccc2)nc2ccccc21`, for which the AC50 was 14.1 µM (active). Regarding `O=C1CCCC=C1[C@@H](O)COCc1ccccc1`, the “activity, negative = inhibition” value is 3.8% [at 11.4 µM] (inactive). Regarding `Cc1nn2c(C)nc3sc4c(c3c2nc1=O)CC(C)(C)OC4`, the “activity, negative = inhibition” value was -21% (inactive). The same measure, in the same setting: under `OC(COc1ccc(OCC(O)CN2CCCCCC2)cc1)CN1CCCCCC1` (stereo not drawn) stands -0.623% (inactive); under `COc1cc(C(=O)NCCC(=O)NCc2ccc3c(c2)OCO3)cc(OC)c1OC`, -28.6% (inactive). With `O=[N+]([O-])c1cc(Cl)cc2c1nc(NCCO)c1ccccc12`, the activity, negative = inhibition is -0.585% [at 11.4 µM] (inactive). `O=C(c1sc2ccccc2c1Cl)N(Cc1ccccc1)C1CCS(=O)(=O)C1` (stereo not drawn): the AC50 is 3.98 µM (active). As for `COc1ccc(-c2nc(-c3cccc(C)c3)nc(N3CCN(C)CC3)c2C#N)cc1`, the half-maximal activity concentration (AC50) is 7.94 µM (active).

Take `NC(N)=N/N=C(/c1ccccc1)c1ccc(O)cc1O`: the activity, negative = inhibition was -9.7% [at 11.4 µM] (inactive). Still for that read-out and setting: the figure for `CCN1CCCC1CNC(=O)CSCc1nc(-c2ccccc2C)oc1C` (stereo not drawn) is -23.8% (inactive). Turning to `c1ccc(CCc2cccnc2)nc1`, the activity, negative = inhibition is -6.59% [at 11.4 µM] (inactive). For `CC(C)=CCC/C(C)=C/CO/N=C1/C[C@@H](O)[C@@H](O)[C@@H]2[C@@H]3C(=O)N(Cc4ccc5c(c4)OCO5)C(=O)[C@H]3CC[C@@H]12`, the activity, negative = inhibition is -23.6% [at 11.4 µM] (inactive). The same measure, in the same setting: the figure for `CN(C)c1ccc(-c2cc(N(C)Cc3ccco3)ncn2)cc1` is -6.39% [at 2.29 µM] (inactive); for `CCNc1nc(NCC)nc(ON=C(C)C)n1` it is -8.7% (inactive).

Turning to `Cc1ccccc1CS(=O)(=O)Cc1ccc(C(=O)NCc2cccnc2)o1`, the AC50 was 5.01 µM (active). Regarding `NCCSS(=O)(=O)CCN`, the activity, negative = inhibition was -9.3% [at 11.4 µM] (inactive). In the case of `CN(C)C(=O)c1ccc(-c2ccc3ncnc(NCc4cccs4)c3c2)cc1`, the activity, negative = inhibition is 8.22% [at 2.29 µM] (inactive).

With `COC(=O)c1cc(=O)n(C2CC2)c(=NC2CC2)s1`, the “activity, negative = inhibition” value is 18.9% (inactive).

As to `COc1ccc(NC(=O)N2CCC3(CC2)CCN(C(=O)c2ccco2)CC3)cc1`, the “activity, negative = inhibition” value is -28.3% (inactive). For the molecule `CCOc1ccc(OCC)c(-c2c(=O)n(OCc3ccccc3C(=O)OC)c3ccccc3[n+]2[O-])c1`, the AC50 was 14.1 µM (active). On to `COc1ccccc1OCCOc1ccc(/C=C2/C(=N)N3OC(C)=CC3=NC2=O)cc1OC`, for which the “activity, negative = inhibition” value is -12.8% (inactive). Consider `COCCn1c(=O)c(-c2cccc(C#N)c2)nc2cnc(Oc3ccccc3)nc21`, for which the AC50 was 7.94 µM (active).

Regarding `Cc1ccc(S(=O)(=O)NC(=O)c2cccn2C)cc1`, the concentration at half-maximal activity (AC50) was 15.8 µM (active).

On to `O=C(O)CC(c1ccccc1)n1cnnn1` (stereo not drawn), for which the “activity, negative = inhibition” value is -6.07% (inactive).

With `CN1CCN(c2ncncc2-c2cccnc2)CC1`, the activity, negative = inhibition was -10.3% [at 2.29 µM] (inactive). The same measure, in the same setting: under `Cc1cc(C)nc(SCCc2cccc[n+]2C)n1` stands -3.45% [at 11.4 µM] (inactive). As for `CCCCOC(OCCCC)[C@H](O)CSc1ccc2ccccc2c1`, the half-maximal activity concentration (AC50) was 2 µM (active). Same read-out and setting: the figure for `Cc1nn(C(C)(C)C)c(OC(=O)c2ccco2)c1Sc1ccccc1` is 10 µM (active). Regarding `CC(C)=NO[C@@H](C)c1cn([C@H](CO)Cc2ccccc2)nn1`, the activity, negative = inhibition was 16.5% [at 11.4 µM] (inactive) and 5.66% [at 11.4 µM] (inactive). On to `O=C(c1[nH]o[n+](=O)c1C(=O)c1csc2ccccc12)c1csc2ccccc12`, for which the concentration at half-maximal activity (AC50) is 1.58 µM (active).

Take `Cc1cc(C)n(-c2nc(NC(C)C)nc(NC(C)C)n2)n1`: the “activity, negative = inhibition” value was -25.2% (inactive).

As to `CN1CC(c2ccccn2)C2(SC(=S)N(Cc3ccccc3)C2=O)C12C(=O)Nc1ccccc12` (stereo not drawn), the AC50 was 4.47 µM (active).

For `Cc1ccc(=O)n(-c2ccccc2)c1`, the “activity, negative = inhibition” value is -14.5% (inactive).

Consider `CO[C@@H]1COC(=O)[C@@H](C)NC(=O)C/C=C\[C@@H](C)[C@H](NS(=O)(=O)c2ccc(C)cc2)COC(=O)[C@H](C)NC(=O)C/C=C\[C@H]1C`, for which the activity, negative = inhibition is 9.56% [at 11.4 µM] (inactive). For the molecule `COc1cccc(CNC(=O)CCNC(=O)Cn2ccc3ccccc3c2=O)c1`, the half-maximal activity concentration (AC50) is 3.16 µM (active). Regarding `COc1ccccc1CNc1ccnc(-c2ccccc2OC)n1`, the activity, negative = inhibition is -5.44% [at 2.29 µM] (inactive). Take `Cc1nn(CC(=O)NCc2ccccc2)c(C)c1[N+](=O)[O-]`: the “activity, negative = inhibition” value was 1.3% (inactive). On the same count and under the same terms, the figure for `COc1ccc2[nH]cc(CCNc3cc(-c4ccoc4)ncn3)c2c1` is -23.3% [at 2.29 µM] (inactive). For `CCN(C(=O)COc1cc(=O)n(C)c2ccccc12)c1cccc(Cl)c1`, the half-maximal activity concentration (AC50) was 7.94 µM (active). Regarding `COCOc1cc(OC)ccc1C(=O)/C=C\c1ccc2c(c1)OCO2`, the half-maximal activity concentration (AC50) was 2.51 µM (active). In the case of `CCn1c(/C=C2/C(=O)N(C)c3ccccc32)nc2ccccc2c1=O`, the AC50 is 10 µM (active).

For the molecule `Cc1ccccc1CSc1nccn1-c1ccccc1`, the AC50 is 7.08 µM (active). With `CC(C)CNC(=O)O`, the activity, negative = inhibition is -4.26% [at 11.4 µM] (inactive).

Turning to `C=CCn1c(C)c(C(C)=O)c(N2CCN(c3ccccc3)CC2)nc1=S`, the half-maximal activity concentration (AC50) is 12.6 µM (active). As to `Cc1c2c(nc3ccccc13)-c1cccc(=O)n1C2`, the “activity, negative = inhibition” value was -16.3% (inactive).

As for `CC[C@@H]1OC(=O)[C@H](C)[C@H](O[C@@H]2C[C@](C)(OC)[C@H](O)[C@H](C)O2)[C@H](C)[C@H](O[C@@H]2O[C@@H](C)C[C@@H](N(C)C)[C@@H]2O)[C@](C)(O)C[C@H](C)[C@@H]2N[C@H](COCCOC)O[C@H]([C@@H]2C)[C@]1(C)O`, the activity, negative = inhibition was 14.7% [at 25.6 µM] (inactive). With `Cc1ccccc1-c1cc(N(C)C)ncn1`, the activity, negative = inhibition is 9.36% [at 2.29 µM] (inactive). Still for that read-out and setting: under `CS(=O)(=O)Nc1cccc(-c2cc(NCc3ccccc3)ncn2)c1` stands 22.3% [at 2.29 µM] (inactive). `Cc1cc2nc(C3CCCN(C(=S)Nc4ccccc4)C3)[nH]c2cc1C` (stereo not drawn): the “activity, negative = inhibition” value is -19% (inactive). Turning to `[O-][N+]1(CC[N+]2([O-])CCCCC2)CCCCC1`, the activity, negative = inhibition was -6.33% [at 11.4 µM] (inactive). As for `CCc1noc(N)c1C(=O)Nc1ccc(F)c(Cl)c1`, the AC50 was 14.1 µM (active). With `CCN1CC=C2C(C#N)=C(N)C(C#N)(C#N)[C@H](c3ccoc3)[C@H]2C1`, the “activity, negative = inhibition” value is -27.5% (inactive). As to `O=C(OC1CCN(c2ncc(C(F)(F)F)cc2Cl)CC1)c1ccccc1`, the AC50 is 10 µM (active). With `Cc1ccccc1NC(=S)NC(=O)c1cc(-c2ccccc2)nc2ccccc12`, the AC50 was 3.55 µM (active). Regarding `COc1cc(/C=C(/NC(=O)c2ccccc2Cl)C(=O)O)cc(OC)c1OC`, the “activity, negative = inhibition” value was -5.09% (inactive). The same measure, in the same setting: the figure for `CC(=O)Nc1ccc2c(c1)OCCOCCOc1cc(NC(C)=O)ccc1OCCOCCOCCO2` is -15% (inactive).

As usually defined, the AC50 is the midpoint of the concentration-response curve, whichever way the signal moves.
